Experimental findings from PubChem BioAssay (NCI) are described below.

Where “and” joins values, the source holds several entries; their conditions need not be identical. Equal entries are not always repeated. This is part of a sample that, as a whole, favours compounds with a hit. Of some 79,000 tested, about 15% had one in any assay. Some structures have more than one record in an assay (separate samples or runs), and their calls can disagree. Calls of active or inactive are those of the source. No stated cut-off is given here; in the data, active means growth inhibition above about 70%; inactive means the rest.

A short description of this test: NCI Yeast Anticancer Drug Screen. Data for the sgs1 mgt1 strain (AID 161).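 Further: 0% = growth of cultures given vehicle only.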 The settings on record: S. cerevisiae sgs1 mgt1 strain, stronger effect = higher value. As for the experimental part:
Growth inhibition of yeast strains with defined genetic alterations is measured as a screen for potential anti-cancer activity. Selected strains with alterations in DNA damage repair or cell cycle control were exposed to compounds and growth inhibition was measured relative to vehicle treated controls. The strain used in this assay is sgs1 mgt1

The mark [1] stands for this setting: at 5.0 µM (retest, dose inferred, filed as 0.5).
[2] abbreviates: at 50.0 µM (retest, dose inferred, filed as 5.0).

As to `N=C(N)c1ccc(N=Nc2c(O)ccc3c2[nH]c2ccccc23)cc1`, the growth inhibition under setting [1] was 17% (inactive), the growth inhibition under setting [2] was 97% (active) and the growth inhibition (at 50.0 µM) was 96.8% (active).
Consider `CCOC(=O)C1=C(C)NC(C)=C(C(=O)OCC)C1c1ccc(Cl)cc1`, for which the growth inhibition under setting [1] is -1% (inactive) and the growth inhibition under setting [2] is 98% (active).
`CCCCCCCCCCCCCCCCCN`: the growth inhibition by setting is: under setting [1], 7% (inactive); under setting [2], 50% (inactive); (at 50.0 µM) 47.4% (inactive) and 92.5% (active).
In the case of `Cc1ccc2oc(-c3cccc(N)c3)nc2c1`, the growth inhibition runs as follows: under setting [1], 10% (inactive); under setting [2], 48% (inactive); (at 50.0 µM) -18.8% (inactive).
As to `CCOC(=O)C1=C(C)NC(C)=C(C(=O)OCC)C1c1cccc([N+](=O)[O-])c1`, the growth inhibition by setting is: under setting [1], -15% (inactive); under setting [2], 22% (inactive).
Regarding `COc1ccc(/C=C2\CCc3ccccc3C2=O)cc1OC`, the growth inhibition runs as follows: under setting [1], 37% (inactive); under setting [2], 68% (inactive); (at 50.0 µM) 84.8% (active).
As to `CCOC(=O)c1[nH]c2cccc3c2c1CC(Br)C3=O` (stereo not given), the growth inhibition by setting is: under setting [1], 66% (inactive); under setting [2], 96% (active); (at 50.0 µM) 83.3% (active).
Turning to `CN(C)CCNC(=O)c1cccc2nc3c(ccc4ccccc43)nc12`, the growth inhibition is, setting by setting: under setting [1], 3% (inactive); under setting [2], 37% (inactive); (at 50.0 µM) 40.2% (inactive).
Consider `O=C1C=CC(=Nc2ccc3c(c2)Cc2cc(Cl)ccc2-3)O1`, for which the growth inhibition under setting [1] was 49% (inactive), the growth inhibition under setting [2] is 100% (active) and the growth inhibition (at 50.0 µM) was 99.5% (active).
For `O=C(O)/C=C\C(=O)NNc1ccc(Br)cc1`, the growth inhibition under setting [1] is 31% (inactive), the growth inhibition under setting [2] was 98% (active) and the growth inhibition (at 50.0 µM) is 98.5% (active).
On the same counts, the results for `CCOC(=O)/C=C1\CCCn2c1ncc(C(=O)OCC)c2=O` are 4% (inactive), 9% (inactive) and 81.7% (active).
As for `COc1cc(C(C)C(C(=O)O)C(=O)C(=O)O)cc(OC)c1OC` (stereo not given), the growth inhibition is -5% (inactive) under setting [1], 2% (inactive) under setting [2] and -3.75% (inactive) (at 50.0 µM).
Take `BrC/C=C/C[P+](c1ccccc1)(c1ccccc1)c1ccccc1`: the growth inhibition runs as follows: under setting [1], 18% (inactive); under setting [2], 18% (inactive); (at 50.0 µM) 92% (active).
For the compound `O=C(Nc1ccn(C2CC(O)C(COC(c3ccccc3)(c3ccccc3)c3ccccc3)O2)c(=O)n1)c1ccccc1` (stereo not given), the growth inhibition under setting [1] was 50% (inactive), the growth inhibition under setting [2] is 94% (active) and the growth inhibition (at 50.0 µM) was 37.6% (inactive).
